The text below walks through data of the supplement of paper PMC7057948, “A genome-wide approach for identification and characterisation of metabolite-inducible systems” (Nature Communications, 2020).

What all share (settings): inducer concentration 5 mM; 6 h; Cupriavidus necator H16; minimal medium + 0.4% gluconate
The subject of assay [1] is AcoR/P_H16_RS19445 acetoin biosensor (pEH052). Description: relative induction of RFP reporter vs primary effector (background-corrected); higher = stronger activation of the biosensor. Here is the method: (§1)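 C. necator H16 strains, each carrying one of 21 transcription factor/inducible promoter–mRFP biosensor plasmids, were grown in minimal medium in 96-well plates (robotic platform). Each was exposed to 46 structurally or metabolically related compounds at 5 mM at 30 °C. OD-normalised RFP fluorescence was read 6 h later and expressed as relative induction (%) = 100 × (FL compound − FL uninduced)/(FL primary inducer − FL uninduced); mean of n=4.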

For assay [2], the system named is AraC/P_araBAD L-arabinose biosensor (pEH176). The description is as above. Here is the method: as §1
The test system of assay [3] is BenM/P_H16_RS09790 benzoate biosensor (pEH148). The description is as above. Here is the method:
as §1

For assay [4], the system named is FdsR/P_H16_RS03165 formate biosensor (pEH134). The description is as above. How it is done:
as §1

The test system of assay [5] is GabR/P_H16_RS23655 GABA biosensor (pEH256). The description is as above. Here is the method:
as §1

Assay [6] deals with HpdR/P_H16_RS18295 3-hydroxypropanoate biosensor (pEH010). The description is as above. How it is done:
as §1

Assay [7] has as its system KynR/P_H16_RS14030 L-kynurenine biosensor (pEH136). The assay is described as above. How it is done:
as §1

Assay [8] concerns NahR/P_H16_RS08125 salicylate biosensor (pEH042). The description is as above. Here is the method:
as §1

The test system of assay [9] is OapR/P_H16_RS01330 beta-alanine biosensor (pEH147). The assay is described as above. How it is done: as §1
Assay [10] concerns PcaQ/P_H16_RS30145 3,4-dihydroxybenzoate biosensor (pEH161). Described as above. How it is done:
as §1

Assay [11] concerns PhgR/P_H16_RS05530 phenylglyoxylate biosensor (pEH155). The assay is described as above. Here is the method:
as §1

For assay [12], the system named is PhhR/P_H16_RS18365 L-phenylalanine biosensor (pEH137). The assay is described as above. How it is done: as §1
The test system of assay [13] is SauR/P_H16_RS13695 sulfonatoacetate biosensor (pEH157). The assay is described as above. Here is the method:
as §1

In assay [14] the test system is TtdR/P_H16_RS10665 tartrate biosensor (pEH083). The description is as above. How it is done: as §1
Assay [15] deals with XdhR/P_H16_RS05055 xanthine biosensor (pEH154). The assay is described as above. How it is done: as §1
Assay [16] deals with heterologous inducible system pEH002 (rhamnose/acrylate/cumate/itaconate set). The assay is described as above. Here is the method: as §1
Assay [17] relates to heterologous inducible system pEH020 (rhamnose/acrylate/cumate/itaconate set). Described as above. How it is done:
as §1

Assay [18] deals with heterologous inducible system pEH040 (rhamnose/acrylate/cumate/itaconate set). The assay is described as above. How it is done: as §1
Assay [19] concerns heterologous inducible system pEH086 (rhamnose/acrylate/cumate/itaconate set). The assay is described as above. Here is the method:
as §1

Assay [20] deals with AcoR/P_H16_RS19445 acetoin biosensor (pEH052). Description: relative induction of RFP reporter vs primary effector; higher = stronger activation. How it is done: (§2)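 Orthogonality screen of 21 primary inducers against 21 transcription factor/inducible promoter–mRFP biosensors in C. necator H16 in minimal medium, robotic 96-well format, 5 mM inducer, 30 °C. OD-normalised RFP fluorescence was read 6 h later and expressed as relative induction (%) = 100 × (FL compound − FL uninduced)/(FL primary inducer − FL uninduced); mean of n=4. Cognate pairs (100% by definition) omitted.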

The test system of assay [21] is AraC/P_araBAD L-arabinose biosensor (pEH176). Described as above. How it is done: as §2
Assay [22] concerns BadR/P_H16_RS27200 cyclohexanecarboxylate biosensor (pEH159). The description is as above. How it is done: as §2
The test system of assay [23] is BenM/P_H16_RS09790 benzoate biosensor (pEH148). The assay is described as above. How it is done:
as §2

Assay [24] deals with FdsR/P_H16_RS03165 formate biosensor (pEH134). Described as above. Here is the method: as §2
Assay [25] relates to GabR/P_H16_RS23655 GABA biosensor (pEH256). The description is as above. Here is the method: as §2
Assay [26] deals with HpdA/P_H16_RS24175 L-tyrosine biosensor (pEH158). The description is as above. Here is the method:
as §2

The subject of assay [27] is NahR/P_H16_RS08125 salicylate biosensor (pEH042). Described as above. How it is done:
as §2

For assay [28], the system named is OapR/P_H16_RS01330 beta-alanine biosensor (pEH147). Described as above. Here is the method: as §2
Assay [29] has as its system PcaQ/P_H16_RS30145 3,4-dihydroxybenzoate biosensor (pEH161). The assay is described as above. Here is the method: as §2
The test system of assay [30] is PhgR/P_H16_RS05530 phenylglyoxylate biosensor (pEH155). Described as above. Here is the method:
as §2

Assay [31] deals with SauR/P_H16_RS13695 sulfonatoacetate biosensor (pEH157). The assay is described as above. How it is done: as §2
The subject of assay [32] is TtdR/P_H16_RS10665 tartrate biosensor (pEH083). The description is as above. How it is done: as §2
Assay [33] deals with XdhR/P_H16_RS05055 xanthine biosensor (pEH154). Described as above. How it is done: as §2
Assay [34] deals with heterologous L-rhamnose-inducible system. The assay is described as above. How it is done: as §2
Assay [35] has as its system heterologous acrylate-inducible system. The description is as above. How it is done:
as §2

For assay [36], the system named is heterologous cumate-inducible system. The description is as above. How it is done:
as §2

The subject of assay [37] is heterologous itaconate-inducible system. Described as above. How it is done: as §2
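Throughout, for relative induction of RFP reporter vs primary effector (background-corrected): RFP excited at 585 nm with emission read at 620 nm, culture medium blanks subtracted from fluorescence and absorbance prior to normalisation.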

`CC(=O)CCC(=O)O` [levulinic acid]: the “relative induction of RFP reporter” value in assay [1] is -2.12%; in [2], 0.00636%; in assay [3], -0.0388%; in assay [4] it was -11.8%; in assay [5] it was -2.89%; in assay [6], -0.37%. Moreover, the “relative induction of RFP reporter” value in [7] is -0.594%; in assay [8], -0.0149%; in [9], -1.91%; in assay [10] it was -0.265%; in assay [11], -0.187%; in assay [12], -0.623%. Besides, the “relative induction of RFP reporter” value is -0.0306% in assay [13]; 1.16% in assay [14]; -0.941% in assay [15]; 0.0157% in [16]; -1.82% in assay [17]; -1.61% in [18]. Also, the “relative induction of RFP reporter” value in assay [19] is -0.139%.
For the compound `CCC(=O)O` [propanoate], the “relative induction of RFP reporter” value in assay [1] is -1.68%; in [2], -0.00959%; in [3] it was -0.0373%; in assay [4], -1.16%; in assay [5] it was -3.91%; in [7], -0.867%. For the same compound, the “relative induction of RFP reporter” value in assay [8] is -0.000302%; in [9] it was -1.95%; in assay [10], -0.275%; in assay [11], -0.224%; in [12], -0.418%; in assay [13], 0.0421%. Moreover, the “relative induction of RFP reporter” value in [14] was -0.423%; in assay [15], -0.832%; in assay [16], -0.00545%; in [17], -0.954%; in assay [18], 0.605%; in assay [19], -0.0388%.
`O=C(O)c1cc(=O)c2ccccc2[nH]1` [kynurenate]: the “relative induction of RFP reporter” value was -1.75% in [1]; -0.028% in [2]; -0.0535% in assay [3]; -9.16% in assay [4]; -2.49% in [5]; -0.379% in assay [6]. Moreover, the “relative induction of RFP reporter” value was 0.25% in assay [7]; 0.0049% in [8]; -1.34% in assay [9]; 0.113% in assay [10]; -0.313% in [11]; -0.383% in assay [12]. Also, the “relative induction of RFP reporter” value in [13] was 0.00396%; in assay [14], -0.284%; in assay [15] it was -0.96%; in assay [16] it was 0.00297%; in assay [17], -2.26%; in [18], -1.57%. Moreover, in assay [19], the “relative induction of RFP reporter” value is -0.378%.
As to `Nc1ccccc1C(=O)C[C@H](N)C(=O)O` [L-kynurenine], the “relative induction of RFP reporter” value in assay [20] is -1.84%; in [21], -0.00708%; in assay [22], -0.604%; in [23], -0.0309%; in assay [24] it was -4.32%; in assay [25], -1.24%. For the same compound, the “relative induction of RFP reporter” value in assay [26] was 0.183%; in assay [27] it was 0.00391%; in assay [28], 0.521%; in [29] it was -0.136%; in assay [30] it was -0.296%; in [31], 0.00419%. For the same compound, the “relative induction of RFP reporter” value in [32] is -0.312%; in assay [33], -0.483%; in [34] it was -0.00942%; in assay [35] it was -1.79%; in [36], -0.886%; in assay [37] it was -0.412%.
